{"source": "ChEMBL document CHEMBL3988442", "about": "“University of Dundee, Small-Polar-MMV Screening Library” (2021)", "note": "The campaign covered roughly 48,000 compounds. About 13,000 (27%) showed an effect of 50% or more. This is one part of the list.", "data": [{"tested_on": "Wolbachia pipientis", "experiment": "Anti-Wolbachia Cell-Based Screen", "type": "functional", "parameters": "scale not given: in the data most compounds retested in dose-response had high values", "conditions": "5 µM", "units": {"Percent Effect": "%"}, "values": [{"smiles": "CCC1=NOC(CNCc2cnc(-c3ccccc3C)s2)C1", "note": "(stereo not drawn)", "Percent Effect": -1.087}, {"smiles": "Cc1ncnc2c1CCN(C(=O)c1cccnc1)CC2", "Percent Effect": -9.06}, {"smiles": "CCc1nccn1C1CCCN(C(=O)CCCNc2ncccn2)C1", "note": "(stereo not drawn)", "Percent Effect": 1.367}, {"smiles": "COCCOc1ncccc1C(=O)N(C)c1ccc(OC)c(OC)c1", "Percent Effect": -8.68}, {"smiles": "O=C(CC1CCCO1)Nc1ccc2c(ccn2CCN2CCOCC2)c1", "note": "(stereo not drawn)", "Percent Effect": -5.067}, {"smiles": "Cc1ccc(NC(=O)Cc2cnc3n(C)c(=O)[nH]c(=O)n23)cc1", "Percent Effect": 128}, {"smiles": "Cc1cc(CNC(=O)N2CCN(Cc3ccccc3)C[C@H]2C)on1", "Percent Effect": -6.347}, {"smiles": "Cc1cc(C[C@@H]2COC[C@@H]2NC(=O)CN2CCCN(C)CC2)on1", "Percent Effect": -4.417}, {"smiles": "CCS(=O)(=O)N1CC(c2nc(-c3ccncc3)no2)C1", "Percent Effect": -18.6}, {"smiles": "CCc1nc(C)cn1C(=O)Nc1ccc(F)cc1", "Percent Effect": 113}, {"smiles": "CNC(=O)CCc1cc(C)nc(C2CCCN2)n1", "note": "(stereo not drawn)", "Percent Effect": -4.947}, {"smiles": "CC(C)NC(=O)[C@H]1C[C@@H]2[C@@H](C1)OCCN2Cc1nccs1.O=C(O)C(F)(F)F", "Percent Effect": 0.8743}, {"smiles": "CCc1nc(CN(C)C(=O)NC(C)c2cccc(NC(C)=O)c2)cs1", "note": "(stereo not drawn)", "Percent Effect": 4.996}, {"smiles": "CC[C@@H]1N(Cc2ccc(C)o2)CCC[C@]12CCC(=O)N2CCOC.O=C(O)C(F)(F)F", "Percent Effect": 120.4}, {"smiles": "Cc1nnc(CN(Cc2ccccc2Cl)C2CCCC2)o1", "Percent Effect": -12.06}, {"smiles": "O=C(O)c1cncc(Cc2ccc(F)cc2)c1", "Percent Effect": 214.7}, {"smiles": "Cc1ccc(O[C@@H]2C[C@H]3CN(C(=O)c4cnccn4)CCN3C2)cc1.O=C(O)C(F)(F)F", "Percent Effect": -2.389}, {"smiles": "Cc1cnc(C(=O)N2CCCC(n3cncn3)C2)cn1", "note": "(stereo not drawn)", "Percent Effect": 95.37}, {"smiles": "O=C(Cc1cccnc1)N1CCC2(CCN(CC3CCCCC3)C2)CC1.O=C(O)C(F)(F)F.O=C(O)C(F)(F)F", "Percent Effect": 8.236}, {"smiles": "CCc1nc(C2CCCN2C(=O)CCc2cccs2)no1", "note": "(stereo not drawn)", "Percent Effect": -2.964}, {"smiles": "Cc1ccc(CN2CCOC3(COCCN(Cc4ccncc4)C3)C2)o1.O=C(O)C(F)(F)F.O=C(O)C(F)(F)F.O=C(O)C(F)(F)F", "note": "(stereo not drawn)", "Percent Effect": -16.88}, {"smiles": "CCCc1nc(C)c(CNc2nc(C)nc3onc(C)c23)s1", "Percent Effect": 18.49}, {"smiles": "O=C(CCCC1CCCC1)NS(=O)(=O)CC1CC1", "Percent Effect": 4.87}, {"smiles": "COCC1c2c(cnn2C)CCN1Cc1ccoc1", "note": "(stereo not drawn)", "Percent Effect": -6.273}, {"smiles": "Cc1noc(CCCC(=O)NC(C)c2nnc3n2CCCCC3)n1", "note": "(stereo not drawn)", "Percent Effect": -8.198}, {"smiles": "O=C(NCc1cccnc1)[C@@H]1C[C@H]2[C@H](CCN2c2ncccn2)O1.O=C(O)C(F)(F)F.O=C(O)C(F)(F)F", "Percent Effect": -20.81}, {"smiles": "Cc1noc(C)c1CCCNC(=O)C1CCN(C(=O)C2CCC2)CC1", "Percent Effect": 9.148}, {"smiles": "CSc1ncc(CNC(C)c2cnn(-c3ccccc3)c2C)cn1", "note": "(stereo not drawn)", "Percent Effect": 31.2}, {"smiles": "CC(C)CNc1nccc(-c2cnc3sc(Cl)cn3c2=O)n1", "Percent Effect": 98.56}, {"smiles": "CCOCC(=O)Nc1ccc(N2CCSCC2)cc1C", "Percent Effect": -9.938}, {"smiles": "O=S(=O)(CCNCc1cc(O)c2cc(F)ccc2n1)N1CCCC1", "Percent Effect": -19.62}, {"smiles": "COc1ccnc(N2CCN(C(=O)c3csc(C(C)C)n3)CC2)n1", "Percent Effect": -5.502}, {"smiles": "Cc1ccc(F)c2c1CCCN2CC(=O)NC1CCS(=O)(=O)C1", "note": "(stereo not drawn)", "Percent Effect": 90.32}, {"smiles": "O=C(c1ccc2cc[nH]c2c1)N1CCC(Nc2cccnn2)CC1", "Percent Effect": 107.6}, {"smiles": "CN(C)CCn1c2c(ccc1=O)CC(NC(=O)NC1CCCC1)CC2.O=C(O)C(F)(F)F", "note": "(stereo not drawn)", "Percent Effect": 92.43}, {"smiles": "O=C(C1=CCCC1)N1C[C@@H]2COC[C@]2(COCc2ccncc2)C1", "Percent Effect": 94.55}, {"smiles": "CN(C)S(=O)(=O)N1CCC(C(O)c2ccc(Cl)cc2)CC1", "note": "(stereo not drawn)", "Percent Effect": -7.887}, {"smiles": "CCC(CC)c1cc(CNC(=O)N2CCC(n3cncn3)CC2)on1", "Percent Effect": -7.222}, {"smiles": "CC(CNC(=O)N1CCNC(=O)CC1)Cc1cccs1", "note": "(stereo not drawn)", "Percent Effect": 17.79}, {"smiles": "O=C(c1ccc(Cl)cc1)N1CCC2(C1)C(=O)Nc1ccccc12", "note": "(stereo not drawn)", "Percent Effect": 123}, {"smiles": "Cn1cc(C(=O)Nc2ccc(CC(=O)NC3CC3)cc2)nn1", "Percent Effect": -0.7616}, {"smiles": "Cc1n[nH]c(C)c1NC(=O)CN1CCOC(Cn2cccn2)C1", "note": "(stereo not drawn)", "Percent Effect": 4.084}, {"smiles": "CC(C)c1nn(C)c(N(C)C)c1CNCc1ccccc1CN(C)C", "Percent Effect": -8.36}, {"smiles": "Cn1ncc2c(=O)[nH]c(CN3CCCC3CC3CCCCC3)nc21", "note": "(stereo not drawn)", "Percent Effect": -0.1708}, {"smiles": "Cc1cc(CNC(=O)N2CCN(c3ccccc3)CC2)no1", "Percent Effect": 0.5807}, {"smiles": "CNC(=O)c1ccc(OC)c(NCc2noc(-c3cccs3)n2)c1", "Percent Effect": -3.924}, {"smiles": "Cc1ccc([C@@H]2CN(C(=O)c3cccnn3)C[C@H]2NC(=O)C2CC2)cc1", "Percent Effect": 2.45}, {"smiles": "O=C(Cc1ccc(-n2cnnn2)cc1)Nc1nncs1", "Percent Effect": -7.49}, {"smiles": "CCN1CC2(CCN(Cc3nc(CSC)no3)CC2)CC1=O", "Percent Effect": -1.733}, {"smiles": "Cc1cccc(CN(Cc2cccnc2)C2CC(C)(C)NC(C)(C)C2)n1.O=C(O)CC(O)(CC(=O)O)C(=O)O", "Percent Effect": 68.09}, {"smiles": "CN1CCN(Cc2cn3c(n2)CN(Cc2ccccn2)CC3)CC1", "Percent Effect": 100}, {"smiles": "CS(=O)(=O)c1cncnc1C1CCCNC1.Cl", "note": "(stereo not drawn)", "Percent Effect": 112}, {"smiles": "Cc1c(S(=O)(=O)N2CCCC2c2nnc(-c3ccsc3)o2)cnn1C", "note": "(stereo not drawn)", "Percent Effect": 130.9}, {"smiles": "CC(=O)N1CCCC1C(=O)NCCOc1ccc(C(C)C)cc1", "note": "(stereo not drawn)", "Percent Effect": 97.98}, {"smiles": "CS(=O)(=O)N1CCC2(CC1)CC(Oc1ccccn1)CO2.O=C(O)C(F)(F)F", "note": "(stereo not drawn)", "Percent Effect": 10.24}, {"smiles": "COc1ccc(CN(Cc2cncn2C)CC2CCCO2)c(OC)c1.O=C(O)CC(O)(CC(=O)O)C(=O)O", "note": "(stereo not drawn)", "Percent Effect": -9.808}, {"smiles": "Cc1cc(C(=O)NC2CC(=O)N(C(C)C)C2=O)c(C)n1C(C)C", "note": "(stereo not drawn)", "Percent Effect": -25.95}, {"smiles": "CC(C)CN1CCCC1c1ccc(C(=O)Nc2cccnc2)s1", "note": "(stereo not drawn)", "Percent Effect": 20.92}, {"smiles": "c1ccc(CN(Cc2cccc3cnccc23)CC2CCCO2)nc1", "note": "(stereo not drawn)", "Percent Effect": 15.94}, {"smiles": "CC(C)(C)NC(=O)CN1CCN(C(=O)Nc2ccc(F)cc2F)CC1", "Percent Effect": 10.15}, {"smiles": "CCc1noc(C2CCCCN2C(=O)c2nnc3ccccc3n2)n1", "note": "(stereo not drawn)", "Percent Effect": 13}, {"smiles": "Cc1cnc(NCCCN2CCCCC2CO)nc1", "note": "(stereo not drawn)", "Percent Effect": 67.94}, {"smiles": "O=C(c1cc(CC2(NCc3ccccc3)COC2)no1)N1CCCCC1", "Percent Effect": 5.452}, {"smiles": "O=C(CCOc1ccc(Cl)cc1)NCCCn1cccn1", "Percent Effect": 101.2}, {"smiles": "COC(=O)N1CCN(Cc2ccccc2C(C)(C)C#N)CC1", "Percent Effect": -9.14}, {"smiles": "CC(NCc1nnc2n1CCCC2)C(=O)N1CCc2sccc2C1", "note": "(stereo not drawn)", "Percent Effect": 124.2}, {"smiles": "CC1(COc2ccccc2)NCCc2[nH]cnc21", "note": "(stereo not drawn)", "Percent Effect": 7.349}, {"smiles": "CN(C)Cc1nnc(C(=O)N(C)Cc2ccc(F)cc2)o1", "Percent Effect": -46.46}, {"smiles": "O=C1CCCc2cc(S(=O)(=O)NCc3ccccn3)ccc2N1", "Percent Effect": -1.258}, {"smiles": "CCOC1CCCN(C(=O)c2[nH]nc(C)c2Br)C1", "note": "(stereo not drawn)", "Percent Effect": 6.367}, {"smiles": "CC(=O)c1cn(CC(=O)NC(C(=O)O)C(C)C)c2ccccc12", "note": "(stereo not drawn)", "Percent Effect": -3.053}, {"smiles": "COc1cc(C(=O)N2CCC(c3n[nH]c(C4CC4)n3)CC2)ccc1C", "Percent Effect": 15.65}, {"smiles": "Cc1ccc(-c2noc(CN3CCC(N4CCNC4=O)CC3)n2)cc1", "Percent Effect": 76.33}]}]}
